Screens (PubChem)
Pol beta inh – blocks human DNA polymerase beta activity; P06746; Pol beta primer extension/strand displacement, fluorescence kinetic; Potency, µM (titrated, usually from 114 µM), for inactives: top-dose activity change, negative = inhibition, usual class: inhibitors; hit rate 1.3% among 340,000; AID 485314; note: % is set by controls: 0 for no effect and ±100 for the full control effect
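Preincubation: enzyme (10 nM) with compound, 15 min, RT. Reaction: substrate added to 50 nM final. Reads: 0 and 10 min. Analysis: normalized, Hill fit.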
Pol iota inh – inhibitors of human DNA polymerase iota; Pol iota fluorescent replication assay, 10 min; Potency, µM (top dose mostly 115 µM), for the others: at the highest dose activity, negative = inhibition, hits mostly inhibitors; hit rate 1% among 390,000; AID 588590
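Fluorescent replication assay read twice, at 0 min and 10 min after adding 50 nM (final) substrate. Enzyme (10 nM) and compounds were first incubated 15 min at room temperature; enzyme-free buffer wells were negative controls.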
Pol kappa inh – inhibitors of human DNA polymerase kappa; hit rate 0.53% among 400,000; Q9UBT6; purified Pol kappa, fluorescent DNA synthesis assay, 10 min; Potency, µM (series often up to 107 µM), inactives show top-dose activity, negative = inhibition, usual class: inhibitors; AID 588579; note: % is set by controls: 0 for no effect and ±100 for the full control effect
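10 nM Pol kappa was preincubated with compounds for 15 min at room temperature. Reaction started with 50 nM (final) substrate. Fluorescence read kinetically at 0 and 10 min.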
FEN1 inh – inhibitors of human flap endonuclease 1; AID 588795; Potency, µM (titrated, usually from 114 µM), without a hit: top-dose activity change, negative = inhibition, hits mostly inhibitors; P39748; Recombinant FEN1 flap cleavage, fluorescence, 15 min; hit rate 0.35% among 390,000; note: % is set by controls: 0 for no effect and ±100 for the full control effect; nearly all actives have a fitted effect of over 65% in size
Target sequence (P39748 whole entry, looked up): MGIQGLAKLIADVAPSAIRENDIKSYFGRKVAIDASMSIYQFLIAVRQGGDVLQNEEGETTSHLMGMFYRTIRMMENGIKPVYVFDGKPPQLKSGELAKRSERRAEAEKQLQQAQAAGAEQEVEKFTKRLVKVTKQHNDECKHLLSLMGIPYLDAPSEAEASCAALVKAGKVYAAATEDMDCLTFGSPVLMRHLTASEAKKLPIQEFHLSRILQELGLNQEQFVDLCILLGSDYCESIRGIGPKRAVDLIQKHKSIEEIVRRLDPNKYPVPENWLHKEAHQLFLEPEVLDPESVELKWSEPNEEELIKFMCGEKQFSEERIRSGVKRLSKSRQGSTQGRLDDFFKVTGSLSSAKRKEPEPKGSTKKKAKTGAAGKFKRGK
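Concentration–response screening of FEN1 (10 nM): 15 min compound preincubation at room temperature, reaction started with 50 nM substrate and read at 0 and 15 min. Corrected, normalized data were fitted by a four-parameter Hill equation.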
WRN helicase inh – blocks human WRN helicase | Q14191 | WRN helicase unwinding, fluorescent forked duplex, kinetic | Potency, µM (doses to about 114 µM), for inactives: at the top dose activity change, negative = inhibition, most hits filed as inhibitors | hit rate 0.46% among 360,000; note: % is set by controls: 0 for no effect and ±100 for the full control effect; nearly all actives have a fitted effect of over 55% in size
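Fluorescence dequenching readout, ex 525 nm/em 598 nm, kinetic mode: forked duplex DNA (100 nM final) with adjacent fluorophore and quencher unwound by WRN (20 nM final) with 2 mM ATP. Compound preincubation 15 min, room temperature.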
POLH inh – DNA polymerase eta (human) inhibition; Q9Y253; recombinant Pol eta, fluorescent DNA replication assay; Potency, µM (doses to about 114 µM), for inactives: top-dose activity change, negative = inhibition, actives largely listed as inhibitors; hit rate 1.2% among 390,000; AID 588591; note: % is set by controls: 0 for no effect and ±100 for the full control effect
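Pol eta at 10 nM preincubated with compounds 15 min at room temperature; reaction started with fluorescent substrate (50 nM final) and read kinetically at 0 and 10 min.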
* marks the source's active call; other numbers are inactive results; ? = inconclusive; / = not tested or not shown; ! = repeats disagree; [ ] = dose if it differs, or a comment. An excerpt weighted towards active compounds, which were near 2.4% of everything screened. Calls come from the whole dose curve; as a rule, active = well fitted curve in the direction sought with a large enough effect; inconclusive = small, poorly fitted or top-dose-only effect, or another doubt; inactive = no such curve, though single readings can be large; an effect the other way counts as inactive or inconclusive. Potency is the fitted concentration of half-maximal effect.

SMILES	Pol beta inh	Pol iota inh	Pol kappa inh	FEN1 inh	WRN helicase inh	POLH inh
O=c1[nH]c(=O)n(-c2ccc(F)cc2)c(O)c1/C=C1\C=Nc2ccccc21	17%	7.9µM*	?	-3%	?	89µM*
N.N.N.N.N.N.N.N.N.N.N.N.N.N.O.O.[Cl-].[Cl-].[Cl-].[Cl-].[Cl-].[Cl-].[Ru].[Ru].[Ru]	5.6µM*	8.9µM*	/	/	/	25µM*
CCOc1ccc(C(=O)N2CCC(c3noc(-c4ccc(S(=O)(=O)N5CCCC5)cc4)n3)CC2)cc1	22%	29%	-3%	3%	/	-23%
COc1ccc(CN2C(=O)NC(=O)/C(=C/c3cc(OC)c(OC)c(OC)c3)C2=O)cc1	-2%	21%	-7%	-16%	45µM*	1%
O=C(O[C@@H]1Cc2c(O)cc(O)cc2O[C@@H]1c1cc(O)c(O)c(O)c1)c1cc(O)c(O)c(O)c1	0.45µM*	/	/	/	/	/
COc1ccc(OC)c(NC(=O)Cn2cc(C(=O)c3ccccc3)c3ccccc32)c1	1%	4%	-26%	-16%	/	-21%
O=C1NC(=O)N(c2ccccc2)C(=O)/C1=C\C=C\c1ccccc1	?	?	-11%	-1%	32µM*	?
CCc1ccc(N2NC(=O)/C(=C/C=C/c3ccco3)C2=O)cc1	?	18µM*	?	-16%	?	?
COc1ccc(/C=C2/C(=O)NC(=O)N(c3ccc(C)c(C)c3)C2=O)cc1CN1C(=O)c2ccccc2C1=O	-14%	142%	-12%	-11%	40µM*	-8%
COc1cc(/C=C2/C(=O)NC(=O)N(c3ccc(C)cc3)C2=O)cc(OC)c1OC	-23%	69%	-14%	0%	?	-14%
O=C1NC(=S)NC(=O)C1=Cc1ccc(OCc2ccccc2)cc1	/	47%	-8%	5%	35µM*	-10%
CC(C)CN1CC[C@@]2(CCCN(C(=O)Oc3ccccc3)C2)C1	/	/	-4%[60.1 µM]	/	/	/
CCN1C(=O)NC(=O)/C(=C\c2ccc(N3CCOCC3)cc2OC)C1=O	-1%	/	/	/	/	/
CCC(C)n1c(=O)[nH]c(C)c(Br)c1=O (stereo unspecified)	/	/	12%[60.1 µM]	/	/	/
CC(Cc1cccc(C(F)(F)F)c1)NCCCc1ccccc1 (stereo unspecified)	/	/	8%[19.4 µM]	/	/	/
COc1cc(N2CCOCC2)ccc1/C=C1\C(=O)NC(=O)N(C2CCCCC2)C1=O	21%	-4%	-1%	-2%	79µM*	-18%
O=C1NC(=S)SC1=Cc1ccc(N(CCCl)CCCl)cc1	/	16µM*	?	?	-17%	79µM*
C[C@H](N)[C@H](O)c1ccc(O)c(O)c1	/	/	0.75µM*	/	/	/
CCCc1cc(=O)oc2cc(OCc3ccc(C(=O)O)o3)ccc12	71µM*	113%	-16%	-1%	-3%[11.6 µM]	?
Oc1cc(O)c2c(c1)OC(c1cc(O)c(O)c(O)c1)C(O)C2 (stereo unspecified)	/	/	4µM*	/	/	/
CCCCCC[C@H]1C(=O)O[C@H](C)[C@H](NC(=O)c2cccc(NC=O)c2O)C(=O)O[C@@H](C)[C@@H]1OC(=O)CC(C)C	/	/	-13%[19.4 µM]	/	/	/
C[C@@H](N)[C@@H](O)c1ccc(O)c(O)c1	/	/	1µM*	/	/	/
O=C1CC2OCC=C3CN4CCC56c7ccccc7N1C5[C@H]2[C@H]3C[C@H]46 (stereo partly specified) (tested in a mixture with another compound)	/	/	5%[19.4 µM]	/	/	/
O=C1C[C@@H](c2ccc(O)cc2)Oc2cc(O)cc(O)c21	-19%	11%	-2%	6%	3%	-14%
COc1ccc(-n2c(O)c(/C=C3\C=Nc4ccc(Br)cc43)c(=O)[nH]c2=O)cc1	-13%	7.9µM*	-5%	-34%	-6%[57.1 µM]	-16%
SMILES	Pol beta inh	Pol iota inh	Pol kappa inh	FEN1 inh	WRN helicase inh	POLH inh
CCc1nnc(NC(=O)CSc2ccc(-c3ccco3)nn2)s1	14µM*	14%	1%	2%	-1%	-20%
O=C1NC(=O)N(c2ccccc2)C(=O)/C1=C\c1ccc([N+](=O)[O-])o1	7.9µM*	/	/	/	/	/
COc1cc(/C=C2\C(=O)NC(=O)N(c3ccccc3)C2=O)cc(OC)c1OC	3%	6%	-2%	0%	50µM*	6%
C=CCN1C(=O)/C(=C/c2cc(C)n(-c3ccccn3)c2C)C(=O)NC1=S	50%	-25%	-2%	-3%	-20%	?
CCOP(=S)(OCC)SCn1c(=O)oc2cc(Cl)ccc21	/	/	-4%[60.1 µM]	/	/	/
O=C(C/C=N\OCc1ccc([N+](=O)[O-])cc1)Nc1ccc(F)cc1F	20%	101%	-7%	6%	-5%	-24%
CCn1c(=S)sc2c(=O)[nH]c(SCC(=O)Nc3cc(OC)ccc3OC)nc21	0%	?	-17%	-9%	-4%[11.6 µM]	50µM*
COC(=O)C(O)(c1ccc(NC(=O)c2ccccc2)cc1)C(F)(F)F (stereo unspecified)	1%	28%	-2%	16%	0%	-25%
CC[C@@]1(O)C(=O)OCc2c1cc1n(c2=O)-c2cc3ccccc3nc2C1	/	/	5%[60.1 µM]	/	/	/
COC[C@H]1OC(=O)c2coc3c2[C@@]1(C)C1=C(C3=O)C2CCC(=O)[C@@]2(C)C[C@H]1OC(C)=O (stereo partly specified)	1%[57.1 µM]	-4%[58.9 µM]	?	13µM*!	/	-3%[57.1 µM]
C=C1C(=O)OC2CC3(C)OC3CCC(C)=CC(OC(C)=O)C12 (stereo unspecified)	/	5%	-2%	1%	-3%	-14%
CC[C@@]1(O)C(=O)OCc2c1cc1n(c2=O)Cc2cc3cc(O)ccc3nc2-1	/	/	-11%[60.1 µM]	/	/	/
CCCN(CCC)CCc1ccc(O)c(O)c1	4%[57.1 µM]	-2%[58.9 µM]	1%[60.1 µM]	/	/	-5%[57.1 µM]
COc1ccc(CN2C(=O)NC(=O)/C(=C/c3ccc(OC)c(OC)c3OC)C2=O)cc1	20%	34%	-5%	-15%	?	-9%
O=C(O)c1ccccc1Cc1ccccc1	/	/	15%[60.1 µM]	/	/	/
O=C(CSc1nnc(NC(=O)C2CCCCC2)s1)NCc1ccco1	6%	41%	-4%	-2%	-27%	-20%
COP(=S)(OC)Oc1ccc([N+](=O)[O-])cc1	/	/	-17%[60.1 µM]	/	/	/
C=C1C(=O)O[C@@H]2C[C@@H](C)[C@H]3C=CC(=O)[C@]3(O)C[C@@H]12	-1%	?	-26%	14%	-24%	32µM*
Cn1cccc1/C=C1/C(=O)NC(=O)N(Cc2ccc(F)cc2)C1=O	1%	40µM*	71µM*	-6%	?	79µM*
COc1ccc(C=C2C(=O)NC(=S)NC2=O)cc1	/	-3%	-10%	-4%	50µM*	-4%
